# Laboratory results published in PubChem BioAssay.
# A number with no mark means an inactive call.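 The calls were made as follows: active = viability increase at or above a cutoff of the median across tested compounds plus 3 SD (cut at about 8.5% in these data, passing the limit was not always enough); inconclusive = some gains above the cutoff, reason not given; inactive = the rest.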
# Experiment: viability gain of MRP-1-high H69AR cells under doxorubicin, pilot screen, MRP-1 activator project, CellTiter-Glo, duplicate (AID 807);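 also: compound pretreatment 18-22 h then 72 h combined with doxorubicin; 0% = doxorubicin alone and 100% = vehicle without doxorubicin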
# Details: H69AR viability with doxorubicin, CellTiter-Glo luminescence; at 10 µM; hits give high values
row,SMILES,viability increase [%]
1,O=C(NCc1ccco1)c1cc(S(=O)(=O)N2CCOCC2)ccc1Cl,-3.24
2,CCCCCOC(=O)NCC(O)c1ccccc1 (centres undefined),-1.52
3,CC(NC(=O)c1ccc(Cl)cc1)C(=O)N1CCCCC1 (centres undefined),0.75
4,CCOc1ccc(S(=O)(=O)Nc2ccccc2C(=O)NCC2CCCO2)cc1 (centres undefined),-0.84
5,CCOC(=O)c1sc2nc(NC(=O)c3cccs3)sc2c1C,-1.92
6,Cc1noc(C)c1S(=O)(=O)NC1CCN(Cc2ccccc2)CC1,-0.68
7,CCOC(=O)c1ccccc1NC(=O)C1COc2ccccc2O1 (centres undefined),4.16
8,CCOC(=O)N1CCC(NC(=O)C2CCN(Cc3nc(-c4ccc(CC)cc4)oc3C)CC2)CC1,-1.2
9,Cc1ccc(C2CC(c3cccc(C)c3)n3ncnc3N2)cc1 (centres undefined),-0.97
10,CCN1C(=O)C(O)(CC(=O)c2ccc3c(c2)OCCO3)c2ccccc21 (centres undefined),-2.07
11,CN(C)c1nc(N)nc(-c2cccnc2)n1,0.55
12,CCOC(=O)c1cccc(NC(=O)CNC(=O)C2CCCCC2)c1,-0.32
13,Cn1cc(S(=O)(=O)Nc2ccc(F)cc2F)c(=O)n(C)c1=O,0.9
14,O=C1NCCCC1C(=O)NCCNC(=O)C(F)(F)F (centres undefined),-1.47
15,CCc1ccc(C2CC(c3cccc(Cl)c3)n3nc(N)nc3N2)cc1 (centres undefined),-3.92
16,CN1CCN(C(=O)c2ccccc2NC(=O)Cc2ccccc2)CC1,-1.06
17,Cc1nnc(Sc2nc3c(c(=O)[nH]c(=O)n3C)n2Cc2ccccc2Cl)s1,-2.89
18,CN(C)CCNC(=O)c1cc2cc(Br)ccc2oc1=O,-2.26
19,CCOc1ccc(C2CC(c3cccc(OC)c3)Nc3ncnn32)cc1 (centres undefined),-0.82
20,COc1ccc(C(=O)N2CCC(C(=O)Nc3cccc(C)c3)CC2)cc1OC,-2.37

row,SMILES,viability increase [%]
1,CCOC(=O)C1C(=O)N(C(=O)c2cncc(Br)c2)CC1c1ccccc1 (centres undefined),-0.37
2,O=C(Nc1nnc(-c2ccc(Cl)cc2)o1)c1ccccc1Br,-3.81
3,O=C(O)c1cccc2c1C(=O)N(C1CCCCC1)C2,-1.27
4,CCOC(=O)C1CCCN(C(=O)Cn2nc(CC)n3c(cc4sccc43)c2=O)C1 (centres undefined),-0.92
5,CCOCCCNC(=O)C(c1ccc(C)cc1)N(Cc1ccc2c(c1)OCO2)C(=O)CNC(C)=O (centres undefined),0.84
6,CSc1ccc(Cl)c(C(=O)NCc2ccco2)c1,-3.7
7,O=C(CSc1ncnc2c1oc1ccccc12)Nc1cccc(C(F)(F)F)c1,1.15
8,O=C(Nc1ccc(-c2nc3cccnc3s2)cc1)c1ccco1,-3.43
9,O=C(O)CN1C(=O)C2C3C=CC(C3)C2C1=O (centres undefined),0.28
10,CCCn1c(N2CCN(Cc3cccc(C)c3)CC2)nc2c1c(=O)[nH]c(=O)n2C,-5.06
11,O=C(O)CC(CNS(=O)(=O)c1ccccc1)c1ccccc1 (centres undefined),0.76
12,CC1Cc2nc(SCC(=O)OCc3ccccc3)n(C)c(=O)c2S1 (centres undefined),-3.06
13,C=CCn1c(=O)c(C(=O)Nc2ccccc2OC)c(O)c2ccccc21,-2.69
14,O=C(NCC1CCCO1)c1ccc(CS(=O)(=O)c2ccc(Br)cc2)o1 (centres undefined),-1.53
15,Oc1cc(Cc2ccccc2)cnc1CN1CCCCC1,-1
16,CCOc1ccccc1NC(=O)CSc1nnc(-c2ccccn2)n1Cc1ccco1,-1.92
17,COc1ccc(OC)c2sc(NC(=O)c3ccc(S(=O)(=O)N(C)C)cc3)nc12,-5.45
18,O=C(CN1C(=O)c2ccccc2S1(=O)=O)NC1CCCCCC1,-1.02
19,CCN(CCC(=O)Nc1cc(OC)cc(OC)c1)Cc1ccccc1,-2.96
